Screens (PubChem BioAssay)
EPAC1 ag val: validation of human EPAC1 agonists. EPAC1 Rap1b BODIPY-GDP exchange, fluorescence. O95398. 16,000 compounds, 1% hits. Potency, µM, without a hit: max response, positive = active, actives largely listed as activators; also: nearly all actives have a fitted effect of over 70% in size
EPAC2 antag: human EPAC2 antagonism, validation; AID 1645886; EPAC2 Rap1B BODIPY-GDP exchange, fluorescence; Potency, µM (top dose mostly 112 µM), for inactives: at the top dose activity, negative = inhibition, most hits filed as inhibitors; 16,000 compounds, 1.7% hits; Q8WZA2;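 also: 100% = activation by cAMP agonist control; nearly all actives have a fitted effect of over 40% in size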
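Fluorescent exchange read-out: 100 nM EPAC2 with 250 nM RAP1B–BODIPY-GDP and 50 uM GDP; BODIPY-GDP release lowers fluorescence. Read at 480/540 nm every 5 min for 30 min at room temperature; normalized to 6.5 mM cAMP.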
Active calls of the source: *; i = inactive; ? = inconclusive; ! = not confirmed by another sample; [ ] = dose if it differs, or a comment. Only some compounds are listed: those with a hit (about 3.1% of all), similar ones and a draw of the others. Calls follow the shape of the dose curve; as a rule, active = well fitted curve in the direction sought with a large enough effect; inconclusive = small, poorly fitted or top-dose-only effect, or another doubt; inactive = no such curve, though single readings can be large; an effect the other way counts as inactive or inconclusive. Unless noted, % is scaled to controls: 0 for no effect and ±100 for the full control effect; potency is read from the fitted curve at half-maximal effect.

SMILES	EPAC1 ag val	EPAC2 antag
COc1ccc(C(=O)N2CCC3(CCCN(c4cccc(-c5ccccc5)c4)C3)CC2)cc1	100µM*	-9%
CCC(=O)Oc1ccc2c(c1)CC[C@@H]1[C@@H]2CC[C@]2(C)[C@@H](OC(=O)CC)CC[C@@H]12	-19%	27%
CC(C)c1c(C(=O)N(C)Cc2cccc3ncccc23)cnn1-c1nccc(-c2ccco2)n1	-19%	-17%
CN(Cc1ccco1)c1nc(-c2ccccc2Cl)nc2ccccc12	100µM*	-30%
CC[N+](CC)(CC)c1ccc(/C=C/c2ccnc3ccccc23)cc1	-58%	?
CCOC(=O)N1CCN(Cc2ccc3c(c2)CN(C(=O)c2ccc4ncccc4c2)CCO3)CC1	1%	-11%
O=C(c1cnccn1)N1CCC[C@@]2(CCN(c3ccccc3)C2)C1	-44%	-18%
O=C1OC2(c3ccc(O)cc3Oc3cc(O)ccc32)c2ccccc21	?	41%
CN(C)c1ccc(/C=C/c2ccnc3ccc4ccccc4c23)cc1	15%	?
COC(=O)C[C@](O)(CCCC(C)(C)O)C(=O)O[C@@H]1C(OC)=CC23CCCN2CCc2cc4c(cc2[C@H]13)OCO4 (stereo partly drawn)	-18%	33%
COc1cc(CN2CCC3(CCC(CNC(=O)c4ccccc4)O3)CC2)cc(OC)c1 (stereo not drawn)	-14%	5%
Cc1cccc(C)c1NC(=O)C(C)N (stereo not drawn)	89µM*!	-13%
O=C(c1cccc(F)c1)N1CCC2(CCCN(c3cccc(-c4ccccc4)c3)C2)CC1	100µM*	-19%
CC(C)(CO)[C@@H](O)C(=O)NCCCC(=O)O	-1%	-17%
O=C(c1cnccn1)N1CCC[C@@]2(CCN(C(c3ccccc3)c3ccccc3)C2)C1	7%	50µM*
O=c1c2ccccc2oc2ccc(Oc3ccccc3)cc12	100µM*	?
COc1cc2c(cc1O)CCN[C@]21CS[C@@H]2c3c(OC(C)=O)c(C)c4c(c3[C@H](COC1=O)N1[C@@H]2[C@H]2c3c(cc(C)c(OC)c3O)C[C@@H]([C@@H]1O)N2C)OCO4	-45%	16%[239 µM]
CCC(=O)OCC(=O)[C@@]1(OC(=O)CC)[C@H](C)C[C@H]2[C@@H]3CCC4=CC(=O)C=C[C@]4(C)[C@@]3(F)[C@@H](O)C[C@@]21C	25%	?
COc1ccc(C(=O)CC(=O)c2ccc(C(C)(C)C)cc2)cc1	-40%	3%
O=C1O/C(=C/Br)CCC1c1cccc2ccccc12 (stereo not drawn)	-1%	4µM*
Cc1cc(O)c2c(c1)O[C@@]1(C)CC[C@H]3C(C)(C)CCCC34CO[C@@H]2[C@H]41 (stereo partly drawn)	-17%	?
O=C(OCCOCCO)c1ccccc1Nc1cccc(C(F)(F)F)c1	-8%	-20%[56.6 µM]
Cc1cc(C)c2c(C)ccnc2c1	26%	-4%
C=C1CC[C@H](O)C/C1=C\C=C1/CCC[C@]2(C)[C@@H]([C@H](C)CCCC(C)C)CC[C@@H]12	-135%	?
CCCCC(O)c1ccccc1 (stereo not drawn)	-8%	4%
SMILES	EPAC1 ag val	EPAC2 antag
COc1cccc(Cn2c(=O)c(CCc3ccccc3)nc3cnc(N4CCN(C)CC4)nc32)c1	112µM*	-3%
COC(=O)N1CCC2(CC1)CCN(c1cccc(-c3ccccc3)c1)CC2	100µM*	-29%
COc1cccc(Cn2c(=O)c(-c3ccc(Cl)cc3)nc3cnc(N4CCNCC4)nc32)c1	?	50µM*
Cc1cnc(-n2ncc(C(=O)NCCc3cccnc3)c2C)nc1-c1cccs1	-8%	?
CCCCC(=O)OCC(=O)[C@H]1[C@H](C)C[C@H]2[C@@H]3C[C@H](F)C4=CC(=O)C=C[C@]4(C)[C@@]3(F)[C@@H](O)C[C@@]21C	-24%	-23%
O=C(Nc1ccc(Cl)cc1)Nc1ccc(Cl)c(Cl)c1	-4%	?
CCc1oc2ccccc2c1C(=O)c1cc(I)c(O)c(I)c1	-36%	63µM*
COc1cc(-c2noc(C)c2-c2ccc3[nH]ccc3c2)cc(OC)c1OC	-73%	79µM*
CCCCCCOc1ccccc1C(N)=O	-10%	?
COc1ccc(C(C)=O)cc1	14%	-29%
O=C(O)CN(CC(=O)O)CC1=CC2C(=CC1=O)Oc1cc(O)c(CN(CC(=O)O)CC(=O)O)cc1C21OC(=O)c2ccccc21 (stereo not drawn)	?	i
OCCO[C@@H]1[C@@H](O)[C@H](O)[C@@H](CO)O[C@@H]1O	-10%	16%
Cc1cc(C)c(S(=O)(=O)Nc2cccc(C(F)(F)F)c2)c(C)c1	-11%	40µM*
